Compound activity: PubChem, several laboratories
PP1 counter – PP1-alpha (human) inhibition in PP5 counter-screen | P62136 | purified PP1alpha, OMFP fluorescence | inhibition, % at 6.7 µM | hit rate 0.9% among 320,000 | AID 2235;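 active = inhibition above the mean inhibition of all tested compounds plus 3 SD, computed separately for each screening campaign, cut at about 15% in these data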
ANO1 block – blocks the mouse calcium-activated chloride channel TMEM16A; Q8BHY3; HEK293 TMEM16A/YFP iodide influx fluorescence, ionomycin; normalized B-score (activity score, 25-100; higher = stronger inhibition) at 10 µM; hit rate 1.2% among 310,000;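 active = ratio plate-corrected score three or more library SD toward inhibition, starting fluorescence score within five deviations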;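 note: score derived from kinetic fluorescence span divided by baseline fluorescence per well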
DNA FID counter – fluorescent intercalator displacement, NS3 helicase counter-screen; DNA fluorescent intercalator displacement, fluorescence; inhibition, % at 7.9 µM; hit rate 0.17% among 290,000; AID 1845; in the data active = inhibition above about 37%;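 note: 0% = vehicle and 100% = reference compound; higher means more ethidium bromide displaced from hairpin DNA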
PREPL inh – human PREPL enzyme inhibition. inhibition, % at 5.96 µM. hit rate 0.68% among 320,000. Q4J6C6. recombinant PREPL, fluorescence polarization activity-based probe; in the data active = inhibition above about 43%;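 note: 0% = enzyme with DMSO and 100% = wells lacking enzyme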
TMEM16A act – activates or potentiates the mouse TMEM16A chloride channel; Q8BHY3; HEK293 TMEM16A/YFP-H148Q/I152L, iodide quench fluorescence; active compounds read low; B-score at 10 µM; hit rate 0.3% among 340,000; AID 623877;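 active = fluorescence-ratio B-score plate-corrected deviation score at least 3 library SD below zero, with starting fluorescence score within 5 deviations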;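 note: channel opened by trigger with iodide after compound preincubation; score built on the fluorescence ratio of max minus min over baseline; more negative score means more quench and so TMEM16A activation or potentiation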
PP5 inh – blocks human protein phosphatase 5 activity | inhibition, % at 6.7 µM | hit rate 0.18% among 320,000 | purified PP5c, OMFP substrate fluorescence | AID 1987;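 active = inhibition above the campaign's mean inhibition across all tested compounds plus 3 SD, cut at about 9.5% in these data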;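 note: 0% = DMSO only and 100% = 100 µM cantharidin control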
* marks the source's active call; other numbers are inactive results. An excerpt weighted towards active compounds, which were near 2.7% of everything screened.

For CCOC(=O)N1CCN(C(=O)c2oc3ccc(S(=O)(=O)N4CCCCC4)cc3c2C)CC1 the results were PP1 counter -5, ANO1 block inactive, DNA FID counter -28, PREPL inh 5, TMEM16A act inactive and PP5 inh 1.
O=[N+]([O-])c1cccc(S(=O)(=O)Nc2nc3ccccc3nc2Nc2cccc(S(=O)(=O)N3CCCCC3)c2)c1 was read as DNA FID counter -11 and TMEM16A act -5.3*.
`Cc1ccc(OCC(=O)N2N=C(C(F)(F)F)CC2(O)C(C)(C)C)cc1C` (stereo unspecified) gave PP1 counter -5, ANO1 block 100*, DNA FID counter -33, PREPL inh 14, TMEM16A act inactive and PP5 inh 6.
Screening COc1ccccc1CCNC(=O)C(=O)NCC1OCCN1S(=O)(=O)c1ccc(OC)c(OC)c1 (stereo unspecified) returned PP1 counter 2, ANO1 block 100*, DNA FID counter -35, PREPL inh 16, TMEM16A act inactive and PP5 inh 2.
CC1=NOC(=O)/C1=C\c1ccc(-c2ccc(Cl)cc2Cl)o1 was read as DNA FID counter 3 and TMEM16A act -6.6*.
Screening NC(=O)C[C@H](N)c1cn([C@@H](CC(N)=O)C(=O)N2CCNCC2)nn1 returned PP1 counter 4, ANO1 block inactive, PREPL inh 15, TMEM16A act -10* and PP5 inh 3.
Cc1cc(S(=O)(=O)N2CCN(c3c(C)cccc3C)CC2)ccc1F was read as PP1 counter -4, ANO1 block inactive, DNA FID counter -6, PREPL inh -13, TMEM16A act inactive and PP5 inh 1.
N=c1c2c(-c3ccccc3)c(-c3ccccc3)n(Cc3ccccc3)c2ncn1CCO was read as PP1 counter 8, ANO1 block inactive, DNA FID counter 37*, PREPL inh 19, TMEM16A act inactive and PP5 inh 0.
For Cc1ccc(S(=O)(=O)N2CCCCCC2)cc1C(=O)NCc1ccccn1 the results were PP1 counter 0, ANO1 block inactive, DNA FID counter -27, PREPL inh -6, TMEM16A act inactive and PP5 inh 3.
`CC(=O)C1=C(C)NC(SCSc2ccccc2)=C(C#N)C1c1cccnc1` (stereo unspecified) gave PP1 counter 4, ANO1 block inactive, DNA FID counter -6, PREPL inh 17 and PP5 inh 1.
For Cc1ccc(C(=O)O/N=C(\c2ccccc2)c2ccncc2)cc1 the results were PP1 counter -6, ANO1 block inactive, DNA FID counter -14, PREPL inh 88*, TMEM16A act inactive and PP5 inh 1.
Screening COc1ccc(CCNC(=O)c2ccc(CS(=O)Cc3ccc(C)cc3)o2)cc1OC (stereo unspecified) returned PP1 counter -2, ANO1 block inactive, DNA FID counter -51, PREPL inh 15, TMEM16A act inactive and PP5 inh 1.
Screening Cc1ccc(S(=O)(=O)NCc2ccc(C(=O)NCCN(Cc3ccccc3)C(C)C)cc2)cc1 returned PP1 counter 1, ANO1 block inactive, DNA FID counter 39*, PREPL inh 5, TMEM16A act inactive and PP5 inh 1.
For O=C(Nc1cccc(C(F)(F)F)c1)c1cccnc1NCCO the results were PP1 counter 0, ANO1 block inactive, DNA FID counter -3, PREPL inh -1, TMEM16A act inactive and PP5 inh 1.
`Cc1ccc(-c2ccccc2NC(=O)CCl)o1` gave PP1 counter 4, ANO1 block inactive, DNA FID counter 2, PREPL inh -3, TMEM16A act inactive and PP5 inh 4.
For COc1cc(C(=O)OCC(=O)N2CCN(C(C)=O)CC2)ccc1OCC(C)C the results were PP1 counter 7, ANO1 block inactive, PREPL inh 0, TMEM16A act inactive and PP5 inh -1.
`CN1/C(=C\C(=O)COC(=O)CNC(=O)c2ccccc2F)C(C)(C)c2ccccc21` gave PP1 counter -2, ANO1 block inactive, DNA FID counter -24, PREPL inh 8, TMEM16A act inactive and PP5 inh 0.
`Fc1ccc(CN2CCN(C(c3ccccc3)c3ccccc3)CC2)cc1` gave PP1 counter 16*, ANO1 block inactive, DNA FID counter 26, PREPL inh -1, TMEM16A act inactive and PP5 inh -1.
Cc1cccc(-n2ncc3c(NCc4cccnc4)ncnc32)c1 was read as PP1 counter 1, ANO1 block inactive, PREPL inh -4, TMEM16A act inactive and PP5 inh 0.
`O=C(C[n+]1cnn(CC(=O)c2ccc(Cl)cc2Cl)c1)c1ccc([N+](=O)[O-])cc1` gave PP1 counter 17*, ANO1 block inactive, DNA FID counter 4, PREPL inh 42, TMEM16A act inactive and PP5 inh 3.
Screening Fc1ccc(NC(=S)Nc2ccc(F)c(Cl)c2)cc1Cl returned PP1 counter 0, ANO1 block 100*, DNA FID counter 1, PREPL inh 2, TMEM16A act -10* and PP5 inh 5.
`COc1ccc(CN2C=C3C(=O)C(C)(OC(=O)C4CCCC4)C(=O)C=C3C=C2c2ccsc2)cc1` (stereo unspecified) gave PP1 counter 14, ANO1 block inactive, PREPL inh 41, TMEM16A act inactive and PP5 inh 7.
CC(=O)NC(CC(=O)NNC(=O)C(C)Oc1ccccc1F)c1ccccc1 (stereo unspecified) was read as PP1 counter 0, ANO1 block inactive, PREPL inh -8, TMEM16A act inactive and PP5 inh 0.
CC(C)c1ccccc1NC(=O)COC(=O)c1ccc(Cl)c(S(=O)(=O)N2CCCCCC2)c1 was read as PP1 counter 2, ANO1 block inactive, DNA FID counter -5, PREPL inh -8, TMEM16A act inactive and PP5 inh 0.
`O=C(NCC1CCCCC1)c1ccc(=O)[nH]c1` gave PP1 counter 0, ANO1 block inactive, DNA FID counter 3, PREPL inh 4, TMEM16A act inactive and PP5 inh 0.
`O=C(c1cccc(S(=O)(=O)N2CCN(c3ccc(F)cc3)CC2)c1)N1CCCC(C(F)(F)F)C1` (stereo unspecified) gave PP1 counter 0, ANO1 block 25*, PREPL inh -61, TMEM16A act inactive and PP5 inh 1.
`O=C(c1ccc(-n2ccnc2)cc1)N1CCCC(CO)(Cc2cccc(Cl)c2)C1` (stereo unspecified) gave PP1 counter -7, ANO1 block inactive, DNA FID counter -27, PREPL inh -1, TMEM16A act inactive and PP5 inh 1.
CC(C)Oc1ccc(Cn2c(=O)sc3ccccc32)cc1 was read as PP1 counter 2, ANO1 block 25*, DNA FID counter -13, PREPL inh 14, TMEM16A act inactive and PP5 inh 1.
